Experimental findings from PubChem BioAssay (NCATS) are described below.

The conditions of assay [1]: Ebola virus entry assay, green fluorescence channel.
The conditions of assay [2]: Ebola virus entry assay, blue channel fluorescence.
For assay [3] the following is noted: Ebola virus entry assay, ratio channel.
For assay [4] the following is noted: Ebola virus entry assay, reporter ratio channel; Channel type: primary.

Each structure is given as a SMILES string. A number with no mark means an inactive call. For some assays here: Results with a measured potency or affinity are listed apart. Activity calls are given as the source filed them. How the calls were made is not given here.
Wherever efficacy is given: 0% is about no effect.

Usually AC50 stands for the midpoint of the concentration-response curve, whichever way the signal moves. Turning to `CC(=O)O[C@]1(C(C)=O)CC[C@H]2[C@@H]3C=C(Cl)C4=CC(=O)CC[C@]4(C)[C@H]3CC[C@@]21C`, in assay [1], the efficacy was 83.2%. Further, the AC50 in assay [2], in assay [3] and in assay [4] was 28.2 µM (active) in each case.
For the compound `COc1ccc(-c2cc(C(F)F)nn2-c2ccc(S(N)(=O)=O)cc2)cc1F`, the efficacy in assay [1] was 77%. In addition, the AC50 in assay [2] was 25.1 µM (active); in assay [3], 14.1 µM (active); in assay [4], 14.1 µM (active).
Regarding `O=C1C(c2[nH]c3ccccc3c2O)=Nc2ccccc21`, the efficacy in assay [1] was 51.6%. Moreover, the compound was classed as inactive in assay [2], in assay [3] and in assay [4].
With `C1CCC(C(CC2CCCCN2)C2CCCCC2)CC1` (configuration not stated), the efficacy in assay [1] is -230%. In addition, the AC50 is 1.78 µM (active) in assay [2], 0.891 µM (active) in assay [3] and 0.891 µM (active) in assay [4].
Turning to `CN(C)c1ccc(C(=C2C=CC(=[N+](C)C)C=C2)c2ccc(N(C)C)cc2)cc1`, the efficacy in assay [1] was -158%. Also, the AC50 in assay [2] was 5.01 µM (active); in assay [3] it was 3.55 µM (active); in assay [4] it was 3.55 µM (active).
Consider `CO[C@@H]1[C@@H](O[C@@H]2O[C@H](C)[C@@H](O[C@H]3C[C@@](C)(O)[C@@H](O)[C@H](C)O3)[C@H](N(C)C)[C@H]2O)[C@@H](CC=O)C[C@@H](C)[C@@H](O[C@@H]2CC[C@H](N(C)C)[C@@H](C)O2)/C=C/C=C/C[C@@H](C)OC(=O)C[C@H]1OC(C)=O`, for which the efficacy in assay [1] is 64.5%. For the same compound, the figures for the AC50 in assay [2], in assay [3] and in assay [4] were 3.16 µM (active), 3.55 µM (active) and 3.55 µM (active), respectively.
As for `CCCCOc1cc(C(=O)OCCN(CC)CC)ccc1N`, in assay [1], the efficacy is 52.2%. The AC50 in assay [2], in assay [3] and in assay [4] was 31.6 µM (active) each time.
`CN(C)CCCN1c2ccccc2Sc2ccccc21`: the efficacy in assay [1] was 62.9%. Further, the AC50 is 5.62 µM (active) in assay [2], 5.01 µM (active) in assay [3] and 5.01 µM (active) in assay [4].
Take `Cc1ccc(/C(=C\CN2CCCC2)c2ccccn2)cc1`: the efficacy in assay [1] is 48.9%. For the same compound, the AC50 in assay [2] was 31.6 µM (active); in assay [3], 28.2 µM (active); in assay [4], 28.2 µM (active).
For `NC(=NCCCCCCN=C(N)/N=C(\N)Nc1ccc(Cl)cc1)/N=C(\N)Nc1ccc(Cl)cc1`, the efficacy in assay [1] is -197%. Moreover, the AC50 in assay [2] and in assay [4] was 39.8 µM (active) throughout. Further, the outcome in assay [3] was inactive.
Consider `CCCCOc1cc(C(=O)NCCN(CC)CC)c2ccccc2n1`, for which, in assay [1], the efficacy was 119%. Further, the AC50 is 12.6 µM (active) in assay [2], 10 µM (active) in assay [3] and 10 µM (active) in assay [4].
Regarding `CCCCCCCCNC(C)C(O)c1ccc(SC(C)C)cc1` (configuration not stated), in assay [1], the efficacy is 48.4%. Besides, the AC50 in assay [2] was 14.1 µM (active); in assay [3], 11.2 µM (active); in assay [4] it was 11.2 µM (active).
Turning to `CC(C)(C)c1ccc(C(O)CCCN2CCC(C(O)(c3ccccc3)c3ccccc3)CC2)cc1` (configuration not stated), in assay [1], the efficacy is 59%. Further, the AC50 in assay [2] was 1.41 µM (active); in assay [3], 0.891 µM (active); in assay [4], 0.891 µM (active).
Consider `OCc1cc(C(O)CNCCCCCCOCCCCc2ccccc2)ccc1O` (configuration not stated), for which the efficacy in assay [1] is 98.5%. For the same compound, the AC50 in assay [2] was 7.94 µM (active); in assay [3] it was 7.08 µM (active); in assay [4] it was 7.08 µM (active).
Turning to `CCN(CC)CCOC(=O)C1(c2ccccc2)CCCC1`, the efficacy in assay [1] is 69.1%. Besides, the AC50 in assay [2] is 28.2 µM (active); in assay [3], 20 µM (active); in assay [4], 20 µM (active).
In the case of `Cc1nc2n(c(=O)c1CCN1CCC(C(=O)c3ccc(F)cc3)CC1)CCS2`, the efficacy in assay [1] was 91.8%. The result in assay [2], in assay [3] and in assay [4] was inactive.
As for `NC1(c2ccc(-c3nc4ccn5c(=O)[nH]nc5c4cc3-c3ccccc3)cc2)CCC1`, in assay [1], the efficacy is 104%. For the same compound, the AC50 in assay [2] is 2.82 µM (active); in assay [3] it was 2.51 µM (active); in assay [4] it was 2.51 µM (active).
Take `CCCCOc1ccc(OCCCN2CCOCC2)cc1`: the efficacy in assay [1] is 94.1%. Besides, the AC50 is 25.1 µM (active) in assay [2], 22.4 µM (active) in assay [3] and 22.4 µM (active) in assay [4].
Take `CN(C)CCCSc1ccccc1NC(=O)/C=C/c1ccccc1`: in assay [1], the efficacy is 79.5%. The half-maximal activity concentration (AC50) in assay [2] is 15.8 µM (active); in assay [3] it was 12.6 µM (active); in assay [4], 12.6 µM (active).
Regarding `C[C@]1(Cn2ccnn2)[C@H](C(=O)O)N2C(=O)C[C@H]2S1(=O)=O`, the efficacy in assay [1] is -31%. Also, the AC50 in assay [2] was 0.282 µM (active); in assay [3], 0.316 µM (active); in assay [4] it was 0.316 µM (active).
As to `CC(C)N=C(N)/N=C(\N)Nc1ccc(Cl)cc1`, in assay [1], the efficacy is 78.8%. Besides, the AC50 in assay [2] and in assay [4] was 39.8 µM (active) throughout. Further, the result in assay [3] was inactive.
Turning to `COc1ccc2c(c1)c(CC(=O)OCC(=O)O)c(C)n2C(=O)c1ccc(Cl)cc1`, the efficacy in assay [1] is 44.7%. Besides, the compound was classed as inactive in assay [2], in assay [3] and in assay [4].
As to `CN1CCC(=C2c3ccccc3Sc3ccccc32)CC1`, the efficacy in assay [1] is 61.5%. In addition, the AC50 in assay [2] was 8.91 µM (active); in assay [3] it was 5.01 µM (active); in assay [4], 5.01 µM (active).
